# Experimental data taken from PubChem BioAssay AID1910 (Broad Institute, 2009).
# In all, about 300,000 compounds went through this assay and about 950 (0.32%) were called active. The sample holds actives, similar compounds and a random draw of the others, so the mix is not that of the screen.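 Rule for the calls: active = mean activation of at least 10% of the iron chelator positive control signal, with at least half of replicates also reaching 10%; inconclusive = mean and replicate majority disagree about reaching 10%; inactive = mean and most replicates under 10%.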
# Test: HIF pathway transcriptional activators, primary screen, cell-based, U2OS HRE-luciferase, luminescence (AID 1910)
# Details: U2OS HRE-luciferase reporter, active compounds read high, screened at 7.5 µM (by protocol), normalized: DMSO 0%, desferrioxamine 100%
row,Compound,activation
1,CN1CCN(c2ncc3c(n2)CC(c2ccccc2F)CC3=O)CC1 (configuration not stated),-0.449% (inactive)
2,Nc1nonc1-n1nnc(C(=O)N/N=C/c2ccccc2O)c1CN1CCCC1,-0.146% (inactive)
3,CC(C(=O)N1CCOCC1)N1c2cccc3cccc(c23)S1(=O)=O (configuration not stated),163% (active)
4,CCS(=O)(=O)c1ccc(-c2cccc(NC(=O)c3ccc(Br)o3)c2)nn1,-0.865% (inactive)
5,CC1C(=O)N2CCCc3cc(S(=O)(=O)NCc4ccc(F)cc4)cc1c32 (configuration not stated),2.62% (inactive)
6,CN(C)CCCNC(=S)N1CCC(c2nc3ccccc3[nH]2)CC1,0.0482% (inactive)
7,O=C(NCc1ccc(Cl)cc1)C(=O)NCC1CCCN1S(=O)(=O)c1cccs1 (configuration not stated),-0.199% (inactive)
8,O=C(CSc1ccc(/C=N/NC(=O)c2cccc(F)c2)o1)Nc1ccccc1,0.0126% (inactive)
9,Oc1ccc(Br)cc1/C=N/Nc1ccccn1,90.5% (active)
10,Cc1nnc(N/N=C/C2CC=CCC2)[nH]c1=O (configuration not stated),-0.414% (inactive)
11,CCOc1ccccc1NS(=O)(=O)c1cc2c3c(c1)C(C)C(=O)N3CCC2 (configuration not stated),-0.238% (inactive)
12,COc1ccc(NC(=O)c2cccc(NC(=O)c3ccco3)c2)c(OC)c1,10.1% (active)
13,COc1cc(NC(=O)C2CC(c3ccccc3O)=NO2)c(OC)cc1Cl (configuration not stated),-1.02% (inactive)
14,C/C(=N\NC(=O)Cc1ccccc1[N+](=O)[O-])c1cccnc1,0.0865% (inactive)
15,O=C(Nc1cccc(F)c1)c1coc(=O)c(Br)c1,0.54% (inactive)
16,Cc1ccc(SCc2c(C(=O)N/N=C/C3CC=CCC3)nnn2-c2nonc2N)cc1 (configuration not stated),0.655% (inactive)
17,COc1ccc(C(=O)N2CCC(C(=O)Nc3ccc(C)cc3)CC2)cc1,0.165% (inactive)
18,Nc1ccc(C(=O)NCc2ccccc2)cc1,-0.0134% (inactive)
19,CCCn1nc(C(=O)NNC(=O)CCOc2ccccc2OCC)c2ccccc2c1=O,0.594% (inactive)
20,CS(=O)(=O)c1ccc(Cl)c(NC(=O)COC(=O)c2cccc(S(=O)(=O)N3CCCC3)c2)c1,0.78% (inactive)
21,COc1cc(OC)cc(C(=O)NNC(=O)CNC(=O)c2ccc(Br)o2)c1,0.191% (inactive)
22,CC(C)(C)c1ccc(C(=O)N2CCC(C(=O)N3CCCCC3)CC2)cc1,-0.293% (inactive)
23,CCOC(=O)c1cc(C(C)C)sc1NC(=O)COC(=O)c1nccnc1N,-0.0851% (inactive)

row,Compound,activation
1,CCOC(=O)C1CCN(C(=O)COC(=O)C2CCN(S(=O)(=O)c3ccc4c(c3)OCCO4)CC2)CC1,0.496% (inactive)
2,CS(=O)(=O)n1nc(-c2ccccc2)nc1NCc1ccco1,16.1% (active)
3,Cc1ccc(Nc2c3c(nc4ccccc24)CCC3)cc1,97.4% (active)
4,O=C(COc1coc(CN2CCN(c3ccccc3F)CC2)cc1=O)N1CCc2ccccc21,0.2% (inactive)
5,COc1ccc(-c2cc(C(F)(F)F)nc(SCC(=O)Nc3ccc4c(c3)OCO4)n2)cc1OC,-1.49% (inactive)
6,O=C(Nc1ccc(N2CCCC2=O)cc1)c1cncc(Br)c1,1.53% (inactive)
7,C/C=C/c1ccc(OCC(=O)OCC(=O)Nc2c(C)nn(-c3ccccc3)c2C)c(OC)c1,0.205% (inactive)
8,O=C(NCCCn1ccnc1)c1cc(-c2ccccc2)on1,35.8% (active)
9,Cc1ccc(OCc2cc(C(=O)N(C)CCc3ccccc3)no2)cc1C,4.07% (inactive)
10,COc1cc([N+](=O)[O-])cc([N+](=O)[O-])c1NC(=O)N1CCOCC1,-0.133% (inactive)
11,CCN(CC)c1ccc(/C=N/NC(=O)CNC(=O)c2cccnc2)cc1,-0.424% (inactive)
12,COc1ccc(NC(=O)NCCN2CCN(c3ccc(C)cc3)CC2)c(Cl)c1,2.29% (inactive)
13,COc1ccc(-c2cc(C(=O)NCCCn3ccnc3)no2)cc1,1.05% (inactive)
14,N[C@@H](Cc1ccccc1)C(=O)N1CCOCC1,1.05% (inactive)
15,COc1ccc(CNC(=O)C2CCN(C(=O)c3ccccc3)CC2)cc1,-0.358% (inactive)
16,COc1cc(-c2nnc(NC(=O)C3=COCCO3)o2)cc(OC)c1OC,-0.75% (inactive)
17,Cc1cc(N2CCN(c3ccccc3)CC2)nc(N2CCOCC2)n1,-0.818% (inactive)
18,CC(=O)c1nn(-c2ccc(C)cc2)cc1C(=O)c1cccc(Br)c1,-0.49% (inactive)
19,Cc1cc(Nc2ccc(Cl)cc2)nc(N2CCOCC2)n1,0.664% (inactive)
20,COc1cccc(-c2ccc(C#N)c(SCC(=O)NCCc3ccc(Cl)cc3)n2)c1,-0.149% (inactive)
21,O=C(NCCCN1CCOCC1)c1cc(-c2ccc(Cl)cc2)on1,-0.141% (inactive)
22,CC(NC(=O)c1ccccc1SCC(=O)N1CCCC1)c1ccccc1 (configuration not stated),-0.504% (inactive)
23,Cc1cccc(CCNC(=O)Cn2ncc3c([nH]c4ccc(C)cc43)c2=O)c1,67.3% (active)

row,Compound,activation
1,CN1CCCC(OC(=O)COc2ccc(Br)cc2)C1 (configuration not stated),-0.189% (inactive)
2,Cc1ccc2[nH]c3c(=O)n(CC(=O)NCCc4ccc(Cl)cc4)ncc3c2c1,0.0828% (inactive)
3,Oc1ccc(N=Nc2nccs2)c(O)c1,-0.857% (inactive)
4,Cc1ccc(C(=O)O)cc1NC(=O)c1ccc(Cn2nc(C)c(Cl)c2C)o1,-0.0752% (inactive)
5,CCN1CCN(C(=O)N(Cc2ccc(Cl)cc2)S(=O)(=O)c2ccc(C)cc2)CC1,1.75% (inactive)
6,Nn1c(SCC(=O)NC2CCCC2)nnc1-c1ccccc1F,-0.0397% (inactive)
7,CN(C)CCNC(=O)c1[nH]nc2c1CCc1ccccc1-2,2.68% (inactive)
8,COc1ccccc1OCCCCCCN1CCN(C)CC1,0.237% (inactive)
9,CCOc1ccc(C(C)=O)cc1COC(=O)CNC(=O)c1cccs1,0.00171% (inactive)
10,CN(Cc1cccnc1)C(=O)c1cc(COc2ccc3ncccc3c2)on1,39.7% (active)
11,Cc1nc(-c2ccccc2)sc1C1(C)CC(c2cccnc2)=NO1 (configuration not stated),5.85% (inactive)
12,Cc1cc(NC(=O)CSC2=NS(=O)(=O)c3cc(Cl)ccc3N2)no1,1.88% (inactive)
13,Cc1nnc(N/N=C/c2ccccn2)[nH]c1=O,117% (active)
14,CNC(=O)C(=O)N/N=C/c1ccccn1,-0.138% (inactive)
15,Cc1cccc(C(=O)OC(C)CN2CCCC2)c1 (configuration not stated),15% (active)
16,Cc1c(Cl)c([N+](=O)[O-])nn1CCCC(=O)Nc1cc(Cl)ccc1Cl,-0.466% (inactive)
17,Cc1cc(=O)[nH]c(SCC(=O)Nc2ccc(Br)cc2)n1,0.205% (inactive)
18,CCOc1ccc(CCNC(=O)COC(=O)C2CCN(c3ccc(C(F)(F)F)cn3)CC2)cc1OCC,0.095% (inactive)
19,Cc1nc2ccccc2nc1N/N=C/c1ccc(O)cc1O,15.9% (active)
20,CCOc1cccc(/C=N/NC(=S)NCCN2CCOCC2)c1O,0.43% (inactive)
21,C/C(=N\NC(N)=S)c1cccnc1,-0.0419% (inactive)
22,CC(=O)c1ccc(NC(=O)C2CCCN2S(=O)(=O)c2cccs2)cc1 (configuration not stated),-0.0783% (inactive)
23,COc1ccc(-n2c(-c3ccc(OC)c(OC)c3)n[nH]c2=S)cc1,1.1% (inactive)

row,Compound,activation
1,CC1CN/C(=C\C(=O)c2ccc(Br)cc2)C(=O)N1 (configuration not stated),71.1% (active)
2,O=C(Nc1ncccc1O)c1ccc(S(=O)(=O)N2CCCCCC2)cc1,3.25% (inactive)
3,CCN(CC)c1ccc(/C=N/Nc2nc(C)cc(C)n2)c(O)c1,1.77% (inactive)
4,O=C(COc1coc(CN2CCN(c3ccccc3)CC2)cc1=O)Nc1ccccc1F,0.427% (inactive)
5,O=C(CSCc1ccc(Br)cc1)Nc1ccc(S(=O)(=O)N2CCCCCC2)cc1,-0.637% (inactive)
6,Cc1ccc(NC(=O)COC(=O)CNC(=O)c2ccc(Cl)cc2Cl)cc1S(=O)(=O)N1CCOCC1,-0.357% (inactive)
7,Cc1cc(C)c(C)c(S(=O)(=O)Nc2cccnc2)c1C,-0.0811% (inactive)
8,O=C(CCCO)N/N=C/c1cc(Br)ccc1O,-1.18% (inactive)
9,Cn1ccnc1-c1nnn(-c2ccc(F)cc2)n1,2.61% (inactive)
10,COc1cccc(NC(=O)CSc2nccn(-c3ccc4c(c3)OCCO4)c2=O)c1,0.704% (inactive)
11,CC(C)N(c1ccccc1)c1ncnc(NCCC(=O)O)c1[N+](=O)[O-],173% (active)
12,COc1ccc(N2C(=O)CNC2=S)cc1,-0.317% (inactive)
13,O=C1NC(c2ccccc2)Oc2ccccc21 (configuration not stated),-0.318% (inactive)
14,Cc1nc(-c2ccc(F)cc2)c(CC(=O)Nc2cc(S(=O)(=O)N3CCCCC3)ccc2C)s1,-0.206% (inactive)
15,C=CCOc1ccc(/C=C/C(=O)OCC(=O)NC(C)c2ccc(F)cc2)cc1 (configuration not stated),-1.98% (inactive)
16,O=C(NC1CCCC1)c1cc(-c2ccccc2)on1,25.3% (active)
17,CC(=O)Nc1ccc(S(=O)(=O)N2CCC(NC(=O)c3ccccc3)CC2)cc1,-33.2% (inactive)
18,Cc1ccc(NC(=O)COc2coc(CN3CCc4ccccc4C3)cc2=O)cc1Cl,-0.873% (inactive)
19,Cc1cc(Oc2ccccc2)nc(N2CCOCC2)n1,686% (active)
20,CC(C)NC(=O)NC(=O)CSc1nnc(-c2ccccc2F)n1N,88% (active)
21,CCCN(CCC)C(=S)Nc1cc(C(=O)OC)ccc1C(=O)OC,166% (active)
22,N#CCC(=O)N/N=C/c1ccc(SCC(=O)Nc2ccccc2)o1,105% (active)
23,CCOC(=O)c1ccc(NC(=O)c2c(NCc3ccccc3)[nH]c(=O)[nH]c2=O)cc1,0.835% (inactive)
